Laboratory results from PubChem BioAssay AID624405 (Broad Institute, 2012).
About 250 (13%) of roughly 1,900 compounds were called active. Another 4% or so got no clear call; they are omitted. The list is a sample of the results. Measured potencies and affinities stand elsewhere. A number with no mark means an inactive call.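 The calls were made as follows: active = fitted curve reaches 40% rescue activity at or below the top valid dose, in every test run; inconclusive = test runs disagree, some active and some inactive; inactive = every run misses the threshold or moves the wrong way.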

assay: suppressors of statin myotoxicity in myotubes, dose response, cell-based, C2C12 myotubes, ATP luminescence, cherry pick (AID 624405); conditions: C2C12 myotubes + simvastatin, 48 h, scaled: DMSO wells 0, geranylgeraniol wells 100; series mostly up to 19.5 µM; rescue activity (ATP increase): at the top concentration;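 also: myotubes are challenged with simvastatin at 10 µM to lower ATP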

Row | Compound | rescue activity (ATP increase)
1 | CN1CCN(C2=Cc3ccccc3Sc3cc(F)ccc32)CC1 | -37.4%
2 | Cc1noc(C)c1S(=O)(=O)Nc1ccc2c(c1)CC(=O)N([C@H](C)CO)C[C@@H](C)[C@H](CN(C)Cc1ccc(Cl)c(Cl)c1)O2 | 37.4%
3 | Cc1noc(C)c1S(=O)(=O)Nc1ccc2c(c1)CC(=O)N([C@@H](C)CO)C[C@@H](C)[C@H](CN(C)Cc1ccc(-c3ccccc3)cc1)O2 | 27.5%
4 | Cc1noc(C)c1S(=O)(=O)Nc1ccc2c(c1)CC(=O)N([C@H](C)CO)C[C@@H](C)[C@@H](CN(C)Cc1ccc(Cl)c(Cl)c1)O2 | 25.4% [at 21 µM]
5 | Cc1noc(C)c1S(=O)(=O)Nc1ccc2c(c1)CC(=O)N([C@H](C)CO)C[C@@H](C)[C@@H](CN(C)Cc1ccc(C(F)(F)F)cc1)O2 | 27.1%
6 | Cc1noc(C)c1S(=O)(=O)Nc1ccc2c(c1)CC(=O)N([C@@H](C)CO)C[C@H](C)[C@@H](CN(C)Cc1ccc(Cl)c(Cl)c1)O2 | -10.4% [at 21 µM]
7 | Cc1noc(C)c1S(=O)(=O)Nc1ccc2c(c1)CC(=O)N([C@H](C)CO)C[C@H](C)[C@@H](CN(C)Cc1ccc(Cl)c(Cl)c1)O2 | 31.6%
8 | C/C=C/c1ccc2c(c1)O[C@@H](CN(C)C(=O)NC1CCCCC1)[C@@H](C)CN([C@@H](C)CO)S2(=O)=O | 1.41%
9 | O=C(O)CC(c1ccccc1)n1cccc1 (centres undefined) | -17%
10 | O=C(CN1CCN(C(=O)c2ccco2)CC1)Nc1cc(C(F)(F)F)ccc1Cl | 12.5%
11 | COc1ccc(NC(=O)Nc2ccc3c(c2)C(=O)N([C@H](C)CO)C[C@H](C)[C@H](CN(C)Cc2ccc(C(F)(F)F)cc2)OCCCC[C@@H](C)O3)cc1 | 22.8%
12 | CCn1ncc(Br)c1C(=O)Nc1cc(C(=O)OC)ccc1C(=O)OC | 7.32%
13 | O=C(C[C@H]1CC[C@H]2[C@@H](COC[C@H](O)CN2Cc2ccc(Oc3ccccc3)cc2)O1)N1CCCCC1 | -0.632%
14 | O=C(C[C@H]1CC[C@H]2[C@@H](COC[C@@H](O)CN2Cc2ccc(Oc3ccccc3)cc2)O1)N1CCCCC1 | -0.333%
15 | O=C(C[C@@H]1CC[C@@H]2[C@H](COC[C@H](O)CN2Cc2ccc(C(F)(F)F)cc2)O1)NCCc1ccccc1 | 3.36%
16 | O=C(C[C@@H]1CC[C@H]2[C@@H](COC[C@@H](O)CN2Cc2ccc(Oc3ccccc3)cc2)O1)Nc1nccs1 | 15.2%
17 | CC(C)NC(=O)Nc1cccc2c1O[C@H](CN(C)Cc1ccc(-c3ccccc3)cc1)[C@@H](C)CN([C@@H](C)CO)C2=O | 15.1%
18 | Cc1ccc(S(=O)(=O)NCCN=C(CN2CCCC2)NS(=O)(=O)c2ccc(C)cc2)cc1 | 10.6%
19 | CC(=O)OC1CC(n2ccc(NC(=O)c3ccccc3)nc2=O)OC1CO (centres undefined) | 11.3%
